Measured values published in PubChem BioAssay.
Where “and” joins values, the source holds several entries; their conditions need not be identical. Equal entries are not always repeated. A number with no mark means an inactive call.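 The calls were made as follows: active = superoxide response below 65% of plate, a cut near 3 SD across the whole screen; inactive = the rest.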

test: calorie-restriction mimetic ROS inhibitors, yeast – validation compound set, pilot screen (AID 2706);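 also: yeast exposed to compound for one week at 30 degrees C before staining; 100% = mean of all compound wells on the same plate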; conditions: S. cerevisiae aging, superoxide DHE fluorescence; at 10 µM; stronger effect = lower value

SMILES | superoxide response (% of plate)
O=C(Cc1ccccc1[N+](=O)[O-])NCc1ccncc1 | 97.3%
Cn1nc(-c2ccc(Cl)cc2)nc2c(=O)n(C)c(=O)nc1-2 | 79.2%
O=C(O)CCCCCNC(=O)Nc1ccc2c(c1)OCCO2 | 105%
COc1ccc(S(N)(=O)=O)cc1C(N)=O | 106%
Cc1occc(=O)c1O | 100%
C[C@]12CCC3C(CC=C4C[C@@H](O)CC[C@@]43C)C1CCC2[C@]1(C)CCC(=O)O1 (stereo partly drawn) | 100%
CC(=O)N(CCC1(c2ccc(C)cc2)CCOC(C(C)C)C1)Cc1ccco1 (stereo not drawn) | 99.9%
O=C(CCc1ccccc1)Nc1ccccc1C(F)(F)F | 96.3%
CN(C)C(=O)Oc1cccc([N+](C)(C)C)c1 | 93.6% and 108%
CCOc1ccc(C(NC(C)=O)c2ccc(OC)c(OC)c2)cc1 (stereo not drawn) | 107%
COc1ccccc1N=CC1=C(O)CC(c2ccccc2)CC1=O (stereo not drawn) | 95.6%
O=C1CC(c2ccc(O)cc2)Oc2cc(O)cc(O)c21 (stereo not drawn) | 91.7%
O=C(NCCO)c1ccc(Cl)c(Cl)c1 | 105%
N/C(Cc1ccc(Cl)cc1Cl)=N\OC(=O)c1ccc(Br)o1 | 124%
CC1=NN(C(=O)c2ccc(Br)cc2)C(O)(c2ccccc2)C1 (stereo not drawn) | 86.9%
Clc1cc(-c2ccc(/C=N/n3cnnc3)o2)ccc1Br | 97%
O=c1oc2c(CN3CCCCC3)c(O)ccc2c2c1CCCCC2 | 102%
Cc1ccc(-c2nnc(-c3ccc4c(c3)OCO4)o2)cc1 | 98.9%
